Inconclusive results are not listed. Active and inactive are the calls of the source. Calls come from the whole dose curve; as a rule, active = well fitted curve in the direction sought with a large enough effect; inconclusive = small, poorly fitted or top-dose-only effect, or another doubt; inactive = no such curve, though single readings can be large; an effect the other way counts as inactive or inconclusive.
Key:
[1] = Quantitative High-Throughput drug screen in 47 multiple myeloma cell lines against the NCATS MIPE library collection: AMO1_DSMZ cell viability assay (AID 1918927; note: nearly all actives have a fitted effect of over 30% in size; note: potency is the fitted concentration of half-maximal effect)
Procedure, shortened: (§1)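 CellTiter-Glo ATP luminescence gave viability after 48 h compound treatment at 37C of 500 multiple myeloma cells per well. Normalisation used DMSO-only wells as 100% and media-only wells as 0% viability; primary qHTS of approved and investigational drugs.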

[2] = Quantitative High-Throughput drug screen in 47 multiple myeloma cell lines against the NCATS MIPE library collection: Karpas620_DSMZ cell viability assay (AID 1918959); note: nearly all actives have a fitted effect of over 30% in size; note: potency is the fitted concentration of half-maximal effect
Procedure, shortened: (§2)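 Myeloma cells (500 per well) were exposed to MIPE 4.0 compounds by pin transfer and incubated 48 hours at 37C, 5% CO2. Viability was read as ATP by CellTiter-Glo luminescence, normalised to DMSO (100%) and media-only (0%) wells.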

[3] = Quantitative High-Throughput drug screen in 47 multiple myeloma cell lines against the NCATS MIPE library collection: JIM3_ECACC cell viability assay (AID 1918963; note: nearly all actives have a fitted effect of over 35% in size; note: potency is the fitted concentration of half-maximal effect)
Procedure, shortened: as §2

[4] = Quantitative High-Throughput drug screen in 47 multiple myeloma cell lines against the NCATS MIPE library collection: INA6_PLB cell viability assay (AID 1918965; note: nearly all actives have a fitted effect of over 55% in size; note: potency is the fitted concentration of half-maximal effect)
Procedure, shortened: as §1

[5] = Quantitative High-Throughput drug screen in 47 multiple myeloma cell lines against the NCATS MIPE library collection: JJN3_DSMZ cell viability assay (AID 1918966; note: nearly all actives have a fitted effect of over 50% in size; note: potency is the fitted concentration of half-maximal effect)
Procedure, shortened: as §1

[6] = Quantitative High-Throughput drug screen in 47 multiple myeloma cell lines against the NCATS MIPE library collection: H1112_PLB cell viability assay (AID 1918967; note: nearly all actives have a fitted effect of over 30% in size; note: potency is the fitted concentration of half-maximal effect)
Procedure, shortened: as §1

[7] = Quantitative High-Throughput drug screen in 47 multiple myeloma cell lines against the NCATS MIPE library collection: KMS27_JCRB cell viability assay (AID 1918970); note: nearly all actives have a fitted effect of over 30% in size; note: potency is the fitted concentration of half-maximal effect
Procedure, shortened: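 Luminescent ATP read-out (CellTiter-Glo, 5 min at room temperature) after 48 h compound exposure of 500 KMS27_JCRB cells per well; DMSO wells define full viability and media-only wells zero.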

[8] = Quantitative High-Throughput drug screen in 47 multiple myeloma cell lines against the NCATS MIPE library collection: KMS12BM_JCRB cell viability assay (AID 1918971); note: nearly all actives have a fitted effect of over 35% in size; note: potency is the fitted concentration of half-maximal effect
Procedure, shortened: (§3)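 Inhibition of cell viability is measured here. Each line was plated at 500 cells per well, treated with MIPE 4.0 drugs, kept 48 hours at 37C, then assayed for ATP content by CellTiter-Glo luminescence.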

[9] = Quantitative High-Throughput drug screen in 47 multiple myeloma cell lines against the NCATS MIPE library collection: KMS12PE_JCRB cell viability assay (AID 1918972); note: nearly all actives have a fitted effect of over 30% in size; note: potency is the fitted concentration of half-maximal effect
Procedure, shortened: as §1

[10] = Quantitative High-Throughput drug screen in 47 multiple myeloma cell lines against the NCATS MIPE library collection: KMS20_JCRB cell viability assay (AID 1918973); note: nearly all actives have a fitted effect of over 45% in size; note: potency is the fitted concentration of half-maximal effect
Procedure, shortened: as §1

[11] = Quantitative High-Throughput drug screen in 47 multiple myeloma cell lines against the NCATS MIPE library collection: KMS21BM_JCRB cell viability assay (AID 1918974); conditions: ATP luminescence, 48 h; viability: at 45.8 µM (top of the series) unless noted; note: potency is the fitted concentration of half-maximal effect
Procedure, shortened: as §1

[12] = Quantitative High-Throughput drug screen in 47 multiple myeloma cell lines against the NCATS MIPE library collection: ARP1_JJKsccF8 cell viability assay (AID 1918928; note: nearly all actives have a fitted effect of over 40% in size)
Procedure, shortened: (§4)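 Each line was plated at 500 cells/well and treated 48 h with library drugs. Viability came from CellTiter-Glo luminescence relative to DMSO and cell-free medium controls.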

[13] = Quantitative High-Throughput drug screen in 47 multiple myeloma cell lines against the NCATS MIPE library collection: ARD_JJKsccE7 cell viability assay (AID 1918929; note: potency is the fitted concentration of half-maximal effect)
Procedure, shortened: as §1

[14] = Quantitative High-Throughput drug screen in 47 multiple myeloma cell lines against the NCATS MIPE library collection: Karpas417_ECACC cell viability assay (AID 1918961); conditions: Karpas417 myeloma viability, CellTiter-Glo ATP luminescence, 48 h; viability (% of DMSO): at 45.8 µM (top of the series); note: potency is the fitted concentration of half-maximal effect
Procedure, shortened: as §1

[15] = Quantitative High-Throughput drug screen in 47 multiple myeloma cell lines against the NCATS MIPE library collection: JIM1_ECACC cell viability assay (AID 1918964; note: potency is the fitted concentration of half-maximal effect)
Procedure, shortened: as §1

[16] = Quantitative High-Throughput drug screen in 47 multiple myeloma cell lines against the NCATS MIPE library collection: Karpas25_ECACC cell viability assay (AID 1918968; note: nearly all actives have a fitted effect of over 35% in size; note: potency is the fitted concentration of half-maximal effect)
Procedure, shortened: as §1

[17] = Quantitative High-Throughput drug screen in 47 multiple myeloma cell lines against the NCATS MIPE library collection: KMM1_JCRB cell viability assay (AID 1918960); note: nearly all actives have a fitted effect of over 30% in size; note: potency is the fitted concentration of half-maximal effect
Procedure, shortened: as §4

[18] = Quantitative High-Throughput drug screen in 47 multiple myeloma cell lines against the NCATS MIPE library collection: KHM11_PLB cell viability assay (AID 1918962); note: nearly all actives have a fitted effect of over 35% in size; note: potency is the fitted concentration of half-maximal effect
Procedure, shortened: as §2

[19] = Quantitative High-Throughput drug screen in 47 multiple myeloma cell lines against the NCATS MIPE library collection: MMM1_PLB cell viability assay (AID 1918976)
Procedure, shortened: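 ATP-based CellTiter-Glo luminescence after 48 h drug exposure (37 °C, 5% CO2) of 500 myeloma cells per well. DMSO-only wells set 100% viability, media-only wells 0%; MIPE 4.0 library added by pin tool.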

[20] = Quantitative High-Throughput drug screen in 47 multiple myeloma cell lines against the NCATS MIPE library collection: KMS26_JCRB cell viability assay (AID 1918975); note: potency is the fitted concentration of half-maximal effect; nearly all actives have a fitted effect of over 45% in size
Procedure, shortened: as §3

## CCn1c(C(=O)N(C2CC2)C2CC2)cc2c3c(ncn3C)c(Nc3cc(C)n(C)n3)nc21
[1]
  Potency: inactive
[2]
  Potency: inactive
[3]
  Potency: 18.7 µM (active)
[4]
  Potency: 16.6 µM (active)
[5]
  Potency: 20.9 µM (active)
[6]
  Potency: 18.7 µM (active)
[7]
  Potency: inactive
[8]
  Potency: inactive
[9]
  Potency: 11.8 µM (active)
[10]
  Potency: 16.6 µM (active)
[11]
  Potency: inactive

## COc1ccc(-c2coc3cc(O)ccc3c2=O)cc1
[12]
  Potency: inactive
[13]
  Potency: inactive
[14]
  Potency: inactive
[3]
  Potency: inactive
[15]
  Potency: inactive
[5]
  Potency: inactive
[6]
  Potency: inactive
[16]
  Potency: inactive
[7]
  Potency: inactive
[9]
  Potency: inactive

## C[C@]12CCC3c4ccc(O)cc4CCC3C1CCC2=O (stereo partly specified)
[1]
  Potency: 0.833 µM (active)
[2]
  Potency: inactive
[17]
  Potency: inactive
[3]
  Potency: inactive
[6]
  Potency: inactive
[7]
  Potency: inactive
[8]
  Potency: 20.9 µM (active)
[9]
  Potency: inactive

## CN[C@@H](C)C(=O)N[C@H]1CN(C(=O)CC(C)C)CC[C@H]2CC[C@@H](C(=O)NC(c3ccccc3)c3ccccc3)N2C1=O
[1]
  Potency: 2.96 µM (active)
[2]
  Potency: 1.18 µM (active)
[3]
  Potency: 9.35 µM (active)
[4]
  Potency: 8.33 µM (active)
[8]
  Potency: 26.4 µM (active)
[9]
  Potency: 3.72 µM (active)

## C[N+]1(C)[C@@H]2CC(OC(=O)[C@H](CO)c3ccccc3)C[C@H]1[C@H]1O[C@@H]12 (stereo partly specified)
[1]
  Potency: inactive
[2]
  Potency: inactive
[17]
  Potency: inactive
[15]
  Potency: inactive
[6]
  Potency: inactive
[7]
  Potency: inactive
[8]
  Potency: inactive
[9]
  Potency: inactive
[10]
  Potency: inactive

## CCS(=O)(=O)N1CC(CC#N)(n2cc(-c3ncnc4[nH]ccc34)cn2)C1
[1]
  Potency: 3.72 µM (active)
[14]
  Potency: 0.105 µM (active)
[18]
  Potency: 11.8 µM (active)
[3]
  Potency: 16.6 µM (active)
[5]
  Potency: 11.8 µM (active)
[6]
  Potency: inactive
[8]
  Potency: 18.7 µM (active)
[10]
  Potency: inactive

## COc1ccc2c3c1OC1C[C@@H](O)C=C[C@@]31CCN(C)C2 (stereo partly specified)
[1]
  Potency: inactive
[2]
  Potency: inactive
[3]
  Potency: 14.8 µM (active)
[15]
  Potency: inactive
[5]
  Potency: 4.18 µM (active)
[7]
  Potency: inactive
[9]
  Potency: inactive

## Nc1ncnc2ccccc12
[12]
  Potency: inactive
[13]
  Potency: inactive
[2]
  Potency: inactive
[17]
  Potency: inactive
[3]
  Potency: inactive
[15]
  Potency: inactive
[4]
  Potency: inactive
[5]
  Potency: inactive
[7]
  Potency: inactive

## CN1[C@@H]2CCC[C@@H]1CC(NC(=O)c1nn(C)c3ccccc13)C2 (stereo partly specified)
[1]
  Potency: inactive
[17]
  Potency: inactive
[18]
  Potency: inactive
[3]
  Potency: inactive
[6]
  Potency: inactive
[7]
  Potency: inactive
[8]
  Potency: inactive
[9]
  Potency: inactive

## NC(=O)c1ccc2nc(-c3ccc(Oc4ccc(Cl)cc4)cc3)[nH]c2c1
[1]
  Potency: 1.48 µM (active)
[17]
  Potency: 0.469 µM (active)
[14]
  Potency: 0.187 µM (active)
[18]
  Potency: 0.0083 µM (active)
[3]
  Potency: 0.105 µM (active)
[4]
  Potency: 0.0209 µM (active)
[6]
  Potency: inactive
[9]
  Potency: 9.35 µM (active)
[10]
  Potency: 5.26 µM (active)
[11]
  Potency: 18.7 µM (active)

## NC(=O)c1cccc(-c2cc(Nc3ccc(OC(F)(F)F)cc3)ncn2)c1
[1]
  Potency: 18.7 µM (active)
[17]
  Potency: 14.8 µM (active)
[18]
  Potency: 14.8 µM (active)
[3]
  Potency: 18.7 µM (active)
[7]
  Potency: 18.7 µM (active)
[8]
  Potency: 23.5 µM (active)
[9]
  Potency: 16.6 µM (active)
[19]
  Potency: 20.9 µM (active)

## N#CC(=C(N)Sc1ccccc1N)C(C#N)=C(N)Sc1ccccc1N
[1]
  Potency: 18.7 µM (active)
[2]
  Potency: 16.6 µM (active)
[17]
  Potency: 18.7 µM (active)
[18]
  Potency: 0.662 µM (active)
[3]
  Potency: 18.7 µM (active)
[15]
  Potency: 16.6 µM (active)
[4]
  Potency: 16.6 µM (active)
[16]
  Potency: 8.33 µM (active)
[7]
  Potency: 18.7 µM (active)
[8]
  Potency: inactive
[9]
  Potency: 23.5 µM (active)
[20]
  Potency: 1.32 µM (active)

## COc1ncc(-c2ccc3nccc(-c4ccnnc4)c3c2)cc1NS(=O)(=O)c1ccc(F)cc1F
[1]
  Potency: 0.0469 µM (active)
[14]
  Potency: inactive
[4]
  Potency: 0.0235 µM (active)
[5]
  Potency: 0.118 µM (active)
[8]
  Potency: 0.0662 µM (active)
[9]
  Potency: 0.0935 µM (active)
[20]
  Potency: 0.0526 µM (active)

## CC(=NNC(=S)N1CCC1)c1ccccn1
[1]
  Potency: 0.001 µM (active)
[14]
  Potency: inactive
[3]
  Potency: inactive
[6]
  Potency: inactive
[16]
  Potency: inactive
[7]
  Potency: 0.001 µM (active)
[8]
  Potency: 0.0042 µM (active)
[9]
  Potency: 0.001 µM (active)

## Clc1cc(Cl)cc(CNc2ncncc2-c2ccc3c(c2)OCO3)c1
[1]
  Potency: 7.43 µM (active)
[13]
  Potency: 16.6 µM (active)
[3]
  Potency: 16.6 µM (active)
[4]
  Potency: 16.6 µM (active)
[7]
  Potency: 18.7 µM (active)

## CN1CCN(CCOc2cc(OC3CCOCC3)c3c(Nc4c(Cl)ccc5c4OCO5)ncnc3c2)CC1
[1]
  Potency: 18.7 µM (active)
[17]
  Potency: 14.8 µM (active)
[18]
  Potency: 18.7 µM (active)
[3]
  Potency: 23.5 µM (active)
[15]
  Potency: 20.9 µM (active)
[6]
  Potency: 23.5 µM (active)
[7]
  Potency: 16.6 µM (active)
[9]
  Potency: 14.8 µM (active)
[10]
  Potency: 8.33 µM (active)
[11]
  Potency: 1.87 µM (active)

Source: PubChem BioAssay (NCATS)
